High-throughput results (PubChem BioAssay)
RXFP1 agonist – agonists of human relaxin receptor RXFP1. 370,000 tested, 0.3% active. Potency, µM (titrated, usually from 57.5 µM), for inactives: at the highest dose activation, actives largely listed as activators. HEK293T-RXFP1 cAMP TR-FRET, 30 min; response scale: percent of porcine relaxin response, buffer zero. Q9HBX9; further: potency means the concentration at half of the fitted maximal effect; on the % scale 0 is the no-effect control and ±100 the full control effect; nearly all actives have a fitted effect of over 60% in size
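Agonist response is measured as cAMP accumulation in an RXFP1-transfected HEK293T line under PDE4 inhibition. Values are scaled between buffer-only and 29 nM porcine relaxin, and EC50s come from standard Hill equation fits.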
RXFP1 antagonist – antagonists of human relaxin receptor RXFP1; activity change, negative = inhibition, % at 57.5 µM; HEK293-RXFP1, relaxin-stimulated cAMP HTRF, 30 min; hits give low values; 350,000 tested, 0.59% active;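 active means activity change of -60% or lower, but not beyond a set lower limit; inconclusive means change between -60% and -40%, or beyond the set limit; inactive means change above -40%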; further: on the % scale 0 is the no-effect control and ±100 the full control effect
BRCA1 expr up – increases BRCA1 expression. MCF7-BRCA1-FFLuc reporter, luminescence, 48 h; response scale: scaled: vehicle 0%, 10 µM genistein 100%. Potency, µM (highest dose often 46.1 µM), for the others: at the top dose activation, most hits filed as activators. 380,000 tested, 1.1% active; further: potency means the concentration at half of the fitted maximal effect; nearly all actives have a fitted effect of over 80% in size
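Activators of BRCA1 expression were detected as increased firefly luciferase luminescence in engineered MCF7 cells after 48 h compound incubation. Signals were scaled to genistein 10 microM as full activation.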
NPSR antag – neuropeptide S receptor (human) antagonism, cAMP; Q6W5P4; CHO-NPSR cells, cAMP TR-FRET, antagonist mode; Potency, µM (doses to about 38.3 µM), for the others: top-dose activity change, negative = inhibition, most hits filed as inhibitors; 220,000 tested, 1% active; further: potency means the concentration at half of the fitted maximal effect; on the % scale 0 is the no-effect control and ±100 the full control effect; nearly all actives have a fitted effect of over 50% in size
Target sequence (Q6W5P4 whole entry, looked up): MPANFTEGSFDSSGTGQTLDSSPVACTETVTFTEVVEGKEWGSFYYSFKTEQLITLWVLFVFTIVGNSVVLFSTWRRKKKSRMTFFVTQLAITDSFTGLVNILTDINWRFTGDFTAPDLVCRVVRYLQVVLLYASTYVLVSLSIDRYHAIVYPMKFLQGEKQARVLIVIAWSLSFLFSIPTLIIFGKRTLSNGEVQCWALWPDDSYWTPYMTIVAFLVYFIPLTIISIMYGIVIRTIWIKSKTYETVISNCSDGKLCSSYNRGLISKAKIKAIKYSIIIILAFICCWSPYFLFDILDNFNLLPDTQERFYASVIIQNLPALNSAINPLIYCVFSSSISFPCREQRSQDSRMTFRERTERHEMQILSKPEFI
IL-2 act – activators of IL-2; IL-2 activation reporter assay, cell-based qHTS; stimulated with anti-CD3/CD4/CD28 beads; in transgenic mouse T cells; activation, % (series mostly up to about 46 µM); 360,000 tested, 0.065% active; in the data active means activation above about 50%; inconclusive means mostly about 30% to 49%; further: 0% is about no effect
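Readout: EGFP and DsRed signals by fluorescent plate cytometry. Unstimulated transgenic mouse T cells received compound 60 min before antibody-bead stimulation, then incubated 18 h at 37 degrees C.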
Giardia kill – Giardia lamblia killing | activity change, % at 7.66 µM, hits read low | Giardia lamblia trophozoite viability | 340,000 tested, 0.15% active; in the data active means activity change below about -80%; inconclusive means between about -30% and that limit;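 further: parasites exposed to compound for two days anaerobically before the ATP read; on the % scale 0 is the no-effect control and ±100 the full control effect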
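Viability, read as ATP luminescence: trophozoites at 100 cells/well, compound added, 48 hrs anaerobic at 37 deg C, then 15-30 min room-temperature development before reading.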
An asterisk follows results filed as active; u = inconclusive; x = no result shown; [ ] = dose if it differs, or a comment. Only some compounds are listed: those with a hit (about 1.9% of all), similar ones and a draw of the others. Unless noted, the call rests on the fitted dose curve; in most records, active means well fitted curve in the direction sought with a large enough effect; inconclusive means small, poorly fitted or top-dose-only effect, or another doubt; inactive means no such curve, though single readings can be large; an effect the other way counts as inactive or inconclusive.

SMILES	RXFP1 agonist	RXFP1 antagonist	BRCA1 expr up	NPSR antag	IL-2 act	Giardia kill
Cc1c(C(=O)Nc2ccccc2)cnn1-c1ccccc1	x	-3	u	x	2	-16
O=c1c2ccccc2sc2nc(C3CCCCC3)n(Cc3ccco3)c(=O)c12	1%	3	-22%	10µM*	12	-7
Nc1c(Br)cc(Br)c2cccnc12	x	x	-4%	x	x	1
COc1cccc2cc(C(=O)C3=C(O)C(=O)N(Cc4ccco4)C3c3cccnc3)oc12 (stereo not given)	25µM*	8	-31%	7.9µM*	-2	-2
Cc1ccn2c(NCc3ccccc3)c(-c3cccs3)nc2c1	10%	-77*	0%	-49%	-2	-7
Cc1cccc(-c2noc(C3CC(=O)N(c4ccc5c(c4)OCCO5)C3)n2)c1 (stereo not given)	-1%	-22	x	x	x	x
Cc1ccc(Nc2cc(C(=O)NC3CCCC3)c3ccccc3n2)cc1C	4%	9	x	x	x	x
CCN(CC)C(=O)C1CCCN(c2ncnc3c2nc2n3CCCCC2)C1 (stereo not given)	6%	-8	x	x	x	x
Cc1nc2cc(-c3cccc(F)c3)nn2c(C)c1CCC(=O)Nc1ccccc1C(N)=O	0%	x	-39%	x	x	x
Cc1cc(C)n(Cc2ccccc2)c(=O)c1S(=O)(=O)c1ccccc1	2%	-4	1%	-11%[46.1 µM]	1	17
COc1ccc(-n2c(SCC(=O)Nc3ccc(Br)cc3)nc(O)cc2=O)cc1	0%	-66*	1%	-10%	1	8
Oc1ccc(N2CCN(C(c3ccc(Cl)cc3)c3nnnn3Cc3ccc(F)cc3)CC2)cc1 (stereo not given)	x	x	-51%	x	x	13
CCN(CC)C(=O)CCc1nnc(Cc2cccc(C(F)(F)F)c2)o1	1%	9	10µM*	6%	0	0
c1ccc(CSc2ccc(-c3ccco3)nn2)cc1	3%	-2	3.2µM*	-5%	-4	-16
O=C(Nc1ccccc1F)c1ccn[nH]1	4%	-2	13%	2%	0	5
CSc1ccc(CC(=O)N2CCC(n3nccc3NC(=O)C3CC3)CC2)cc1	1%	1	2.8µM*	x	-2	-15
CCOC(=O)C1=C(C)N=c2s/c(=C/c3cccc([N+](=O)[O-])c3O)c(=O)n2C1c1ccc(OC)cc1OC (stereo not given)	-1%	-1	-1%	x	2	-80*
O=C(Nc1ccc(F)c(Cl)c1)Nc1c[nH]c(=O)[nH]c1=O	-2%	-6	x	x	x	x
COc1ccc(Br)cc1CN(C)CC(O)COc1ccc(Br)cc1 (stereo not given)	0%	-64*	-15%	x	0	-9
CC(NC(=O)CSc1nnc(-c2cccc(S(=O)(=O)N3CCCCC3)c2)o1)C12CC3CC(CC(C3)C1)C2 (stereo not given)	1%	1	-45%	10µM*	0	-9
O=C(NNc1ccccc1)OCc1ccccc1	x	-2	11µM*	x	-2	x
Cc1ccc2[nH]c3c(N4CCN(Cc5ccccc5)CC4)ncnc3c2c1	-3%	u	-78%	13µM*	-4	18
COc1ccc(Nc2cc(C)c3cc(NC(=O)c4cc(OC)cc(OC)c4)ccc3n2)cc1	2%	x	-64%	x	x	x
CCCCCc1cc(=O)oc2c(C(CCN3CCCCC3)c3cc(OC)c(OC)c(OC)c3)c(OC)cc(OC)c12 (stereo not given)	1%	x	-16%	10µM*	-1	-6
COc1cc2nc(N3CCOCC3)nc(NC3CCN(Cc4ccccc4)CC3)c2cc1OC	x	x	-6%	x	x	x
SMILES	RXFP1 agonist	RXFP1 antagonist	BRCA1 expr up	NPSR antag	IL-2 act	Giardia kill
O=C(OC(C(=O)N1CCOCC1)c1ccccc1)c1c2c(nc3ccccc13)CCCC2 (stereo not given)	x	x	-7%	x	x	x
CCOC(=O)Cn1c(CN2CCN(C(c3ccccc3)c3ccccc3)CC2)nc2c1c(=O)n(C)c(=O)n2C	1%	-11	-14%	16µM*	-2	25
CCCC(=O)Nc1nnc(-c2ccc3c(c2)OCCO3)o1	-1%	-7	6.3µM*	15%	-1	-7
COc1cc(C(=O)Nc2ccc3c(c2)OCCO3)ccc1OC(C)C	-1%	-2	u	-18%[46.1 µM]	0	-29
C=CCn1c(SCC#N)nc2cc(Cl)ccc2c1=O	x	x	-8%	x	x	-28
O=C(NN=Cc1ccc2c(c1)OCO2)C1CC1	x	-5	7.1µM*	x	2	-1
